PubChem BioAssay AID720519 (National Center for Advancing Translational Sciences (NCATS), 2013)
Inconclusive results are not listed. Active and inactive are the calls of the source. The call rests on the fitted dose curve; in most records, active means well fitted activation curve with a large enough effect; inconclusive means small, poorly fitted or top-dose-only effect; inactive means flat fitted curve, though single readings scatter.

test: qHTS for Inhibitors of Cell Surface uPA Generation: Confirmatory Assay for Cherry-picked Compounds; settings: cell surface uPA activity generation, qHTS confirmation; series mostly up to 115 µM
Source text: The overall objective of this project is to perform a quantitative high throughput screen (qHTS) to identify novel compounds that inhibit the generation of cell surface urokinase activity. The urokinase plasminogen activator (uPA) is one of the two primary endogenous systems that mediate plasminogen activation into plasmin. Members of this system, including uPA and its receptor (uPAR), are overexpressed in several malignant tumors. This system plays a major role in adhesion, migration, invasion and metastasis of cancer cells. Small molecule inhibitors of the uPA system will serve as probes to understand the molecular mechanisms of the uPA cascade and better understanding the micro-environmental circumstances that facilitate the activation of plasminogen by uPA, and finally may provide novel candidate agents for anticancer drug therapy.
[…] […] Upon inhibition of the uPA activation cascade, the subsequent cell surface uPA activity-dependent translocation of LF into the cytoplasm is inhibited. ATP-Lite is used to measure intracellular ATP concentrations (measure cell viability) which remain increased if LF entry into the cytoplasm is inhibited. This validation assay was performed using a small set of cherry picked compounds. Activation of cell viability (increase in luminescence signal) due to inhibition of the cell surface uPA generation is the desired outcome of this assay.
NIH Chemical Genomics Center [NCGC]
NIH Molecular Libraries Probe Centers Network [MLPCN]
Assay Submitter (PI): Thomas Bugge, National Institute of Dental and Craniofacial Research, NIH
Cultured RAW 264.7 were dispensed into 1536-well clear bottom, white walled tissue culture plates at a density of 4000 cells/well and were incubated overnight (12-16 h) at 37 C in a 5% CO2 incubator. Serially diluted compounds (1:5 dilution) in 23 nl DMSO were added to cells (0.0024 uM to 3.83 uM final concentration). […] Compound and reagent-treated plates were incubated for 24 h at 37 C in a 5% CO2 incubator. Three microliter of PerkinElmer ATPlite was then added to each well and luminescence was detected using the PerkinElmer ViewLux plate reader for a 5 sec exposure.

Potency, inactive:
CN(CC(=O)N(C)CC(=O)Nc1c(Cl)cccc1Cl)Cc1ccccc1F
CCC(=O)N1CCC(NC(=O)Nc2ccc(OC(F)(F)F)cc2)CC1
CCC(COC)NC(=O)CCc1nnc(Cc2c[nH]c3ccccc23)o1 (stereo not given)
CC(/C=C1\SC(=S)N(CCCC(=O)Nc2ccc(C(=O)O)cc2)C1=O)=C\c1ccccc1
CC1=CC(C)C(C[N+]2(C)CCCCC2)C(C)C1 (stereo not given)
CC1CCCN(C(=O)c2ccc(CNc3c(N4CCCCC4)c(=O)c3=O)cc2)C1 (stereo not given)
Cc1ccc2[nH]c(CN3CCN(C)C(CCO)C3)c(C)c2c1 (stereo not given)
COc1cc(/C=N/NC(=O)c2ccncc2)ccc1O
O=C(O)c1ccc(-n2nnnc2SCc2cccc(Br)c2)cc1
O=C(NCCN1CCOCC1)c1ccccc1Cl
COCCN(C(=O)CSc1nnc(-c2ccncc2)n1C)c1c(N)n(CC(C)C)c(=O)[nH]c1=O
Cc1cc(C)cc(S(=O)(=O)c2cn(C)c3cc(N4CCN(C)CC4)c(F)cc3c2=O)c1
O=C(COC(=O)c1cccc([N+](=O)[O-])c1)NNC(=O)c1cccs1
CCC(CC)Nc1ccc(C(CC(N)=O)NC(=O)Cc2ccc(Br)cc2)cc1[N+](=O)[O-] (stereo not given)
Cc1ccc(-n2nc3c(c2NC(=O)c2ccc4c(c2)OCO4)CS(=O)C3)c(C)c1 (stereo not given)
CCNC(=S)NNC(=O)C(c1ccccc1)c1ccccc1
CCN(CC)CCCn1c2c(c(SCC(=O)Nc3cccc4ccccc34)nc1=O)CCC2
COC(=O)CCSCC(=O)N1N=C(c2ccc(OC)cc2)CC1c1cccc(OC)c1OC (stereo not given)
COc1cc(/C=N/NC(=O)Cc2csc(C)n2)ccc1OCC(C)C
COc1cc(F)ccc1S(=O)(=O)n1c(C)nc2ccccc21
O=C(NCc1ccc(F)cc1)c1cc(S(=O)(=O)N2CCCCC2)ccc1N1CCOCC1
Cc1cccc(NC(=O)c2cc3c(=O)n4ccccc4nc3s2)c1
CCS(=O)(=O)N1CCC(C(=O)NCc2ccc(OC)cc2OC)CC1
COc1ccc(CNC(=O)C2CCC(CNS(=O)(=O)c3ccc(C)cc3)CC2)cc1 (stereo not given)
O=C(CSc1nnnn1-c1cccc(F)c1)Nc1nc2ccccc2s1
COc1ccc(NC(=O)Nc2nnc(N3CCCCC3C)s2)cc1OC (stereo not given)
O=C(CSc1ccc([N+](=O)[O-])cn1)Nc1nccs1
COc1ccc(S(=O)(=O)N2CCOCC2)cc1NC(=O)CN1C(=O)NC2(CCCC2)C1=O
COc1cc(CN2CCNC(=O)C2CC(=O)NCCCC2CCCC2)cc(OC)c1 (stereo not given)
Cc1ccccc1NC(=O)N1CCN(c2ncccn2)CC1
CN(C)CCNC(=O)Nc1ccc([N+](=O)[O-])cc1
COc1cc(NC(=S)NCCc2ccc(S(N)(=O)=O)cc2)c(OC)cc1Cl
CCCN1CCN(C(=O)CCCn2c(C)c3cnn(-c4ccccc4)c(=O)c3c2C)CC1
CN(C(=O)c1ccccc1C(=O)OCC(=O)NCc1ccccc1)C1CCCCC1
OCC1CCCCN1CC(O)COC(c1ccc(F)cc1)c1ccc(F)cc1 (stereo not given)
Cc1ccn(CCC(=O)N2CCc3ccccc32)n1
COC(=O)CNC(=O)COC(=O)/C=C/c1ccccc1[N+](=O)[O-]
CCn1nc(NS(=O)(=O)c2ccccc2)c2cc3cc(C)ccc3nc21
CN(CCO)c1ccc(C(C(=O)c2ccccc2)c2ccc(N(C)CCO)cc2)cc1
O=C(C[n+]1ccccc1)Nc1ccccc1C(F)(F)F
